Screening results as filed in PubChem.
Shown are actives, neighbours in structure and some others; about 10% of the full set was active somewhere.
HEK293 tox – Cytotoxic Profiling in HEK 293 Cell Line of Diverse Libraries Using Quantitative High-Throughput Screening; HEK 293 viability, ATP luminescence (CellTiter-Glo), 48-72 h; Potency, µM (highest dose often 115 µM), inactives show top-dose activity change, negative = cytotoxicity, usual class: inhibitors; hit rate 6.6% among 94,000; also: nearly all actives have a fitted effect of over 60% in size
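CellTiter-Glo luminescence (cellular ATP) was read after 48 or 72 hr of compound exposure at 37 degree Celsius. Cells were HEK 293 plated at 250 cells/well.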
FLuc inh – Firefly luciferase inhibition profiling of diverse chemical library using quantitative high-throughput screening | hit rate 2.5% among 76,000 | Potency, µM (series often up to 115 µM), usual class: inhibitors | Luciferin 4-monooxygenase (Photinus pyralis), P08659 | purified P. pyralis luciferase, luminescence, biochemical; also: nearly all actives have a fitted effect of over 65% in size
Target sequence (P08659 whole entry, looked up): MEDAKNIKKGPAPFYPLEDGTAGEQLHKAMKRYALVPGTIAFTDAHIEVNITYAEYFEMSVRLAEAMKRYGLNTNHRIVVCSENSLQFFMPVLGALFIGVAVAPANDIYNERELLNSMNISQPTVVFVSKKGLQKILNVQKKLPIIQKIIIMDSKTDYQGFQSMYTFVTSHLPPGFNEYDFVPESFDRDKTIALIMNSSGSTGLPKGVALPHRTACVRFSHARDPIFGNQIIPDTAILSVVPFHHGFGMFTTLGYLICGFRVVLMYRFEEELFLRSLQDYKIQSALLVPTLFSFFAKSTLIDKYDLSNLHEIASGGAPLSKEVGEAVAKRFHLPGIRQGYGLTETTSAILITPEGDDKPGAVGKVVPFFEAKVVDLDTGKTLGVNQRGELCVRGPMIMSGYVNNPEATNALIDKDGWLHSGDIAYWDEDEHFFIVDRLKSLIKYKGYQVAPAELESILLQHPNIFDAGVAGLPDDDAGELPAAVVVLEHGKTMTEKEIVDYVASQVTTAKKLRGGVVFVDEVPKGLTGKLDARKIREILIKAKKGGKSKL
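Luminescence read by CCD imaging after purified firefly luciferase (10nM final) was added to substrate buffer holding 10uM D-luciferin and 10uM ATP, pH 7.5, pre-dosed with compound.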
NPR1 antag – Natriuretic polypeptide receptor (hNpr1) antagonism - Primary qHTS. Atrial natriuretic peptide receptor 1 (Homo sapiens), P16066. HEK293 hNpr1 GloSensor cGMP, ANP-stimulated luminescence. Potency, µM (highest dose often 46.3 µM), for inactives: at the top dose activity change, negative = inhibition, actives largely listed as inhibitors. hit rate 1.6% among 76,000; calls by dose curve; also: nearly all actives have a fitted effect of over 60% in size
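Compound pre-incubated 30 min at room temperature on GloSensor-loaded HEK293 cells stably carrying hNpr1 and the pGS-40F cGMP biosensor. Stimulation uses hNppA at 0.1 nM final; luminescence is taken at baseline and 20 min post-agonist.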
3T3 cytotox – Cytotoxic Profiling in NIH 3T3 Cell Line of Diverse Libraries Using Quantitative High-Throughput Screening | NIH 3T3 viability, CellTiter-Glo ATP luminescence, 48-72 h | Potency, µM (highest dose often 96.7 µM), inactives show top-dose activity change, negative = cytotoxicity, most hits filed as inhibitors | hit rate 4.3% among 94,000; also: nearly all actives have a fitted effect of over 55% in size
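NIH 3T3 cells at 400 cells/well received 23 nL of compound by pintool and were incubated 48 or 72 h at 37 °C. Viability was read as ATP-coupled CellTiter-Glo luminescence.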
GPT2 inhibitor – Primary qHTS assay for inhibitors of Glutamate pyruvate transaminase 2 (GPT2) | Recombinant GPT2, coupled pyruvate oxidase/HRP Amplex Red fluorescence | Potency, µM (titrated, usually from 57.7 µM), for the others: top-dose activity change, negative = inhibition, usual class: inhibitors | hit rate 0.25% among 100,000; also: nearly all actives have a fitted effect of over 60% in size
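Inhibition is scored from Amplex Red fluorescence generated when pyruvate oxidase and HRP act on pyruvate released by GPT2. Reactions contain 10ng/uL enzyme, 250uM a-KG and 2mM L-alanine and run 30 min at room temperature.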
The depositor's hits bear a star; i = inactive; ? = inconclusive; . = no result shown; [ ] = remark or other dose. Unless noted, calls follow the shape of the dose curve; as a rule, active = well fitted curve in the direction sought with a large enough effect; inconclusive = small, poorly fitted or top-dose-only effect, or another doubt; inactive = no such curve, though single readings can be large; an effect the other way counts as inactive or inconclusive. % is scaled to controls: 0 for no effect and ±100 for the full control effect; potency is read from the fitted curve at half-maximal effect.

SMILES	HEK293 tox	FLuc inh	NPR1 antag	3T3 cytotox	GPT2 inhibitor
O=C(C1CCCN(c2nccc(Nc3ccccc3F)n2)C1)N1CCN(c2ncccn2)CC1 (stereo not drawn)	?	.	.	?	i
COc1ncccc1-c1cc(C2=CCOCC2)c2cncn2c1	-17%[172 µM]	i	5%[70.6 µM]	?	i
CCN1C(=O)CN(C(=O)Cc2ccccc2)CC12CCOCC2	-6%	.	.	-21%	i
O=C(NCC1CCCO1)c1cc(-c2ccccc2F)cc2c1OCCN2Cc1cccnc1 (stereo not drawn)	?	i	-8%	?	i
CC1=C[C@@H](CN2CCC(O)CC2)[C@H](C(C)C)C[C@H]1Cc1nnc(-c2ccncc2)o1	?	i	3%[70.6 µM]	?	i
O=C(NCc1cccnc1)c1cc(CN2CCC(Cc3ccccc3)CC2)on1	-28%	i	-7%	32µM*	5%
Cc1ccc(C(=O)N2CC(c3ncc(C)n3Cc3ccccc3)C2)cn1	?	.	.	-33%	3%
Cc1ccc(-c2nnc3ccc(NC4CCCCC4)nn23)nc1	71µM*	i	-17%[70.6 µM]	?	-5%[88.5 µM]
CCn1nc(C)c(-c2cc(C(=O)N3CCc4nc5cc(-c6ccccc6)[nH]n5c(=O)c4C3)no2)c1C	3%	i	3%	i	i
CCc1noc(-c2ccn3c(CNC(=O)c4ccc(C)c(C)c4)nnc3c2)n1	-3%	i	-9%	-14%	4%
COc1ccc(C(=O)N[C@@H]2CCC[C@@H]2C(=O)NCCCOC(C)C)cn1	i	i	8%	4%	5%
O=C(c1ccc2cc[nH]c2c1)N1CCCN(c2cc(-c3ccc(F)cc3)[nH]n2)CC1	40µM*	i	?	?	?
Cc1cc(C)cc(-c2ccc(CN3CCCC3C(=O)Nc3cccc(F)c3)cc2)c1 (stereo not drawn)	?	.	.	?	-6%
CCN1C(=O)CCC2(C(=O)NCCN(C)C3CCCCC3)CCCC=C12 (stereo not drawn)	45µM*	i	-3%	?	-9%
O=C1NCCCCCCN(C(=O)CC2CCCCC2)[C@H]2CCCC[C@@H]12	?	i	3%	-30%	i
O=C(Nc1cccc(F)c1)C1CCCN(Cc2cccc(-c3ccc(F)cc3F)c2)C1 (stereo not drawn)	20µM*	.	.	45µM*	-2%
C[S+](=O)([O-])NCCn1ccc2cc(OC3CCN(C(=O)C4CCCC4)CC3)cnc21	?	i	-27%[70.6 µM]	100µM*	5%[88.5 µM]
CNC(=O)c1ccccc1Nc1cc(Nc2ccc(N3CCOCC3)cc2OC)ncc1C(F)(F)F	.	.	.	.	22µM*
COc1ccc(Nc2cnc3ccc(-c4ccccc4)nn23)cn1	45µM*	?	-3%[70.6 µM]	40µM*	?
COc1ccc(CN(C(=O)c2ccco2)c2ccc(CC(=O)NCc3ccccc3)cc2)cc1	?	i	-17%	35µM*	i
O=c1c2nc(-c3cccc(O)c3)ccc2ncn1Cc1ccccn1	-19%[172 µM]	i	-2%[70.6 µM]	20µM*	-5%[88.5 µM]
CCc1cccc2c(C(CC(=O)NCCc3ccccc3)c3cccc4c3OCO4)c[nH]c12 (stereo not drawn)	18µM*	?	-20%	18µM*	-20%
N#Cc1cccc(-c2c(C(=O)NCc3ccccc3F)nc3sccn23)c1	-28%	.	.	-24%	i
C[C@@H]1CC[C@@]2(OC1)O[C@H]1C[C@H]3[C@@H]4CC[C@H]5C[C@@H](O)CC[C@]5(C)[C@H]4CC(=O)[C@]3(C)[C@H]1[C@@H]2C	.	.	.	.	2.2µM*
CC(C)CCN1CCCC2(C1)NC(=O)c1ccccc1O2 (stereo not drawn)	-12%[172 µM]	i	19%[70.6 µM]	-19%[138 µM]	i
SMILES	HEK293 tox	FLuc inh	NPR1 antag	3T3 cytotox	GPT2 inhibitor
COc1ccccc1CN1Cc2cc(NC(=O)Cc3ccc(F)cc3)ccc2OC(C)C1=O (stereo not drawn)	?	i	-15%	?	i
O=C(C1CCCN1c1nccc(Nc2ccccc2F)n1)N1CCC(Cc2ccccc2)CC1 (stereo not drawn)	28µM*	.	.	40µM*	i
O=C(NC[C@H]1Cn2c(-c3ccc4c(c3)OCO4)cnc2CO1)Nc1ccccc1	?	?	-26%[70.6 µM]	?	4%[88.5 µM]
CCN(Cc1nc2ccccc2[nH]1)CC1CCCN(CCc2cccc(F)c2)C1 (stereo not drawn)	?	i	-15%	?	-12%
CCOc1cccc(CNC(=O)CCC2CCCN(S(=O)(=O)c3ccc(C)cc3)C2)c1 (stereo not drawn)	?	i	0%	?	4%
CC1=C[C@@H](CNC(=O)CCCC(=O)O)[C@H](C(C)C)C[C@H]1Cc1nc2c(C)cccc2[nH]1	-17%[172 µM]	i	4%[70.6 µM]	-27%[174 µM]	i
CC(=O)N1CCC(Oc2ccccc2-c2nc(-c3ccccc3)no2)C1 (stereo not drawn)	?	i	12%	?	i
COc1ccccc1Nc1ccnc(N2CCCC(C(=O)N3CCCCC3)C2)n1 (stereo not drawn)	35µM*	.	.	35µM*	i
O=C(Nc1cnc(-c2ccc(F)cc2)nc1)c1ccco1	?	3.5µM*	-20%	-15%	i
CC(=O)Nc1ccc(CN2CCN(c3cc(Cl)ncn3)C(=O)C2)cc1	10µM*	i	22%	35µM*	i
COc1ccc(OCC2(C)COc3ccc(C(=O)Nc4ccn(C)n4)cc3N2)cc1 (stereo not drawn)	?	?	18µM*	?	-15%[88.5 µM]
O=C(Cc1ccc(F)cc1)N1CCc2nc(C3CC3)nc(-c3ccc(O)cc3)c2CC1	?	.	.	-28%	-11%
Cc1nc2c(c(-c3ccc(Cl)cc3)n1)CCN([S+](C)(=O)[O-])CC2	-1%	i	2%	-28%	4%
COCCN1CCN(C[C@@H]2C=C(C)[C@H](Cc3nnc(-c4ccc(N(C)C)cc4)o3)C[C@H]2C(C)C)CC1	32µM*	i	2%	?	-27%
Cn1ccc2c(C(=O)NCC3CCC(=O)N3)nc(-c3ccccc3C#N)cc21 (stereo not drawn)	?	i	-1%[70.6 µM]	25µM*	-5%[88.5 µM]
CCc1ccc(CNC(=O)c2cc3c(N4CCCC4)nc(C)cn3n2)cc1	?	i	13%	?	i
Cc1noc(-c2cccc(OC3CN(C(=O)NCc4ccccc4)C3)c2)n1	?	i	-13%	?	-1%
CC(C)CCN1C(=O)CC[C@]2(C(=O)N3CCN(C(C)C)CC3)CCCC[C@@H]12	-23%	i	-7%	-19%	i
C[S+](=O)([O-])N1Cc2ccccc2CC2(CCN(CCc3ccccc3)C2)C1 (stereo not drawn)	?	.	.	-27%	i
COc1ccc(C(=O)Nc2ccc([C@H]3OCC(=O)N(Cc4ccncc4)[C@@H]3CO)cc2)cc1OC	i	i	0%	89µM*	-2%
COc1ccccc1-n1c(=O)c(C(=O)NCc2ccccc2F)nc2cccnc21	i	.	.	-12%	i
